High-throughput results (PubChem)
MITF inh = inhibitors of human MITF; hit rate 0.91% among 650,000; inhibition, % at 2.6 µM; O75030; AlphaScreen MITF homodimerization, bead proximity signal; AID 1259374; in the data active = inhibition above about 50%;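 also: 0% = vehicle wells with protein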
TEAD-YAP inh = TEAD-YAP interaction inhibition. HEK-TIYL cells, TEAD-Gal4/YAP UAS-luciferase luminescence. inhibition, % at 9.12 µM. hit rate 1.4% among 640,000; in the data active = inhibition above about 32%;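 also: 0% = median of test compound wells and 100% = reference inhibitor wells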
GPR151 activ = activators of human GPR151. PathHunter beta-arrestin GPR151 cells, luminescence. activation, % at 11.2 µM. hit rate 1% among 650,000. AID 1508602; in the data active = activation above about 4.9%;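 also: 0% = median of compound wells and 100% = cells with positive control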
FBW7 activator = human FBW7 E3 ligase activation, primary screen; normalized activity (activation), % at 26.1 µM; AlphaScreen FBW7–phospho-cyclin E peptide binding, activator screen; AID 1259310; Q969H0; hit rate 0.13% among 650,000; in the data active = normalized activity above about 1.9%;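 also: purified mutant Fbw7 with reduced substrate affinity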
MITF confirm = confirmation of human MITF inhibitors | hit rate 16% among 4,700 | shares compounds with MITF inh | AlphaScreen MITF homodimerization, biotin/His-MITF beads | AID 1259372 | inhibition, % at 2.6 µM;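 active = inhibition above a cutoff derived from the DMSO control wells, cut at about 28% in these data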;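 also: 0% = MITF dimer wells with DMSO only; inhibitors lower the bead chemiluminescence by keeping MITF from dimerizing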
AlphaScreen DR = counter-screen: compounds optically interfering with AlphaScreen | shares compounds with MITF inh | AlphaScreen optical interference counterscreen, cell-free | hit rate 6% among 480 | AID 1259373 | IC50, µM; call rule not given here
AlphaScreen intf2 = AlphaScreen optical interference, counter-screen | LysRS AlphaScreen counterscreen, signal interference, triplicate | hit rate 7.6% among 4,700 | inhibition, % at 2.6 µM | AID 1259376 | shares compounds with MITF inh;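 active = inhibition above a cutoff derived from the DMSO control wells, cut at about 30% in these data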
Numbers without * were called inactive; . = not tested or not shown. Sampled rows, rich in hits. Any-hit rate of the full collection: about 3.4%.

SMILES	MITF inh	TEAD-YAP inh	GPR151 activ	FBW7 activator	MITF confirm	AlphaScreen intf2	others
CCOc1ccc2nc(NC(=O)c3cccc(C)c3[N+](=O)[O-])sc2c1	22.6	10.3	-2.0	0.1	.	.
CCOC(=O)COc1ccc2c(=O)c(-c3ccc(OC)cc3)c(C)oc2c1	-4.5	3.4	2.9	0.0	.	.
Nc1cc(Oc2ccc3c(c2)CCC3)cc([N+](=O)[O-])c1	20.1	0.1	-0.7	0.2	.	.
O=C(O)c1ccc(O)c(C=Nc2ccc(N=Cc3cc(C(=O)O)ccc3O)cc2)c1	70.3*	-10.6	-0.6	-0.2	72.6*	-8.5	AlphaScreen DR=>6.48
COc1ccc(OC)c(CN2C(=O)c3nccnc3C2=O)c1	10.3	-1.5	-0.6	0.1	.	.
O=C(NCCc1ccccc1)C1CCN(Cc2cccnc2)CC1	50.7*	1.5	2.6	0.1	8.4	21.5
CCN(CC)CCCOc1ccc2ccccc2c1	66.3*	-24.3	-0.2	-0.1	-7.1	-3.6
CCC(=O)Nc1sc2c(c1C(N)=O)CCC(C(C)(C)C)C2 (configuration not stated)	3.0	-0.1	0.8	-0.1	.	.
COc1cc(CN2CCN(CCO)CC2)cc([N+](=O)[O-])c1O	74.7*	5.2	-1.6	-0.2	-1.3	1.7
Clc1ccc(-c2cnnc(NCC3(N4CCOCC4)CCCC3)n2)cc1	-1.6	-6.5	-1.7	-0.1	.	.
COc1ccc(C[C@@H]2NC(=O)[C@H]3CN(C(=O)NCc4ccccc4)CCN3C2=O)cc1	79.4*	6.5	-0.6	-0.2	72.0*	-8.8	AlphaScreen DR=>6.48
COCCNC(=O)C1CC(c2ccc(OC)cc2)=NO1 (configuration not stated)	-23.5	-10.7	0.1	0.1	.	.
O=C1OC(c2cccc([N+](=O)[O-])c2)=N/C1=C\c1ccc(OCc2ccccc2)cc1	64.5*	13.7	-0.2	0.1	36.8*	16.4
NS(=O)(=O)c1ccc(CCNC(=O)CNS(=O)(=O)c2cccs2)cc1	79.7*	5.9	-0.9	0.0	-5.3	5.1
Cc1ccc(O)c(NC(=O)c2cc3ncc(Br)cn3n2)c1	12.9	-9.7	-1.0	0.7	.	.
CC(C)(C)NC(=O)COC(=O)Cc1ccc(Cl)cc1	116.3*	-2.0	-0.1	0.0	16.1	-0.3
CCN(CC)CCCCCCn1c(C)cc(=O)n(C)c1=O	36.2	-0.8	-0.4	0.0	.	.
CN1CCN(c2ccc([N+](=O)[O-])cc2C(=O)N2CCCCC2)CC1	22.1	4.1	-1.6	0.5	.	.
COc1cccc(CN2CCN(Cc3ccc(OC)cc3OC)CC2)c1	81.2*	-0.9	-2.0	-0.2	13.2	15.1
COc1ccnc(Cn2nc3c4c(C)c(C)sc4nc(C(C)C)n3c2=O)c1OC	-12.3	-7.3	-0.1	-0.2	.	.
O=C(CN1CCSCC1)N/N=C/c1ccc(Cl)c(Cl)c1	11.2	-7.7	0.3	0.0	.	.
CCOc1cc(CN2CCN(Cc3cc(OC)ccc3OC)CC2)ccc1OC	57.7*	5.4	0.6	0.0	7.6	10.3
CCOc1ccccc1OCCCN1CCN(CC)CC1	67.2*	0.8	0.3	-0.2	8.8	12.8
O=C1c2ccccc2-c2onc3c(N4CCCCCC4)cc(Nc4ccc5c(c4)OCCO5)c1c23	4.0	11.3	-0.1	-0.2	.	.
CC(=O)N1CCc2cc(S(=O)(=O)NC(CC(C)C)C(=O)Nc3cc(C)[nH]n3)ccc21 (configuration not stated)	-6.1	-5.9	-0.9	0.1	.	.
COC(=O)c1cc(N2Cc3ccccc3C2=N)ccc1O	-2.0	12.0	-0.3	-0.1	.	.
CCOc1ccc(CN(CCc2ccc3c(c2)OCO3)Cc2cccc3ccccc23)cc1	52.5*	-2.4	-1.2	0.5	-5.2	-8.7
CC(=O)c1cccc(NC2=C(Cl)C(=O)OC2OC(=O)c2ccccc2)c1 (configuration not stated)	12.9	1.9	0.2	-0.1	.	.
